High-throughput results as filed in PubChem BioAssay.
Shown are actives, neighbours in structure and some others; about 10% of the full set was active somewhere.
BAZ2B block = BAZ2B (human) inhibition. Q9UIF8. AlphaScreen BAZ2B-H3K14Ac peptide displacement. Potency, µM (top dose mostly 114 µM), without a hit: at the top dose activity change, negative = inhibition, hits mostly inhibitors. actives 4.4% (n = 360,000). AID 504333; note: % is set by controls: 0 for no effect and ±100 for the full control effect; nearly all actives have a fitted effect of over 60% in size
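Complex of BAZ2B and biotin-H3K14Ac (50 nM apiece) forms over 30 min at RT, then faces library compounds up to 110 uM for another 30 min; AlphaScreen beads added, 20 min dark incubation, luminescence read.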
HP1b binding inh = inhibitors of HP1-beta chromodomain binding to methylated histone tails; P83916; AlphaScreen HP1-beta / biotin-H3K9me3 peptide binding; Potency, µM (highest dose often 114 µM), for the others: at the top dose activity change, negative = inhibition, usual class: inhibitors; actives 0.56% (n = 390,000); note: nearly all actives have a fitted effect of over 70% in size
Target sequence (P83916 whole entry, looked up): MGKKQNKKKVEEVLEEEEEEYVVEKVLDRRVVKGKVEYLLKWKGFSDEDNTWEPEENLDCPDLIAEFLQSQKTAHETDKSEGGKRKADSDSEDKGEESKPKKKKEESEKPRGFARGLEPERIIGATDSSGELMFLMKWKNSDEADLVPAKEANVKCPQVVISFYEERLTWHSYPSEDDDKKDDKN
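Compound inhibition of the preformed complex between 50 nM HP1-beta and 50 nM biotinylated H3K9me3 peptide was read by AlphaScreen. Buffer was PBS pH 7.4 with 0.01% Tween-20. Incubations ran 30 min at room temperature, with 10 ug/mL donor/acceptor beads.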
G9a block = inhibitors of human histone lysine methyltransferase G9a; Q96KQ7; G9a H3K9 monomethylation, AlphaScreen, 2 h; Potency, µM (doses to about 102 µM), inactives show at the highest dose activity, negative = inhibition, usual class: inhibitors; actives 8.8% (n = 350,000); AID 504332; note: % is set by controls: 0 for no effect and ±100 for the full control effect; nearly all actives have a fitted effect of over 75% in size
Target sequence (Q96KQ7 913-1193 limits assumed): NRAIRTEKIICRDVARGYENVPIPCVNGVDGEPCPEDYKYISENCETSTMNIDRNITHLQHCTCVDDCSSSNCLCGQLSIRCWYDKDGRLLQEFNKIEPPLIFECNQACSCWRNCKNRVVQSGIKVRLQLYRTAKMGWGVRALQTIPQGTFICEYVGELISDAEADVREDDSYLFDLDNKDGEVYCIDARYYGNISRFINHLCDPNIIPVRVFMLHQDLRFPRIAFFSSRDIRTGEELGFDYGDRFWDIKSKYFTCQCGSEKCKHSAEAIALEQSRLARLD
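Quantitative HTS format: methyltransferase activity on a biotin-tagged H3K9 peptide is measured by AlphaScreen, using a rabbit anti-monomethyl-H3K9 antibody with streptavidin donor and anti-IgG acceptor beads. Final levels are 20 nM enzyme, 500 nM peptide, 20 uM SAM; 2 h RT.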
JMJD2A Tudor = inhibitors of human JMJD2A Tudor domain. O75164. AlphaScreen JMJD2A-Tudor / H3K4me3 peptide binding. Potency, µM (doses to about 114 µM), for inactives: top-dose activity change, negative = inhibition, most hits filed as inhibitors. actives 4.4% (n = 390,000); note: % is set by controls: 0 for no effect and ±100 for the full control effect; nearly all actives have a fitted effect of over 50% in size
GLS inhibitor = blocks human kidney-isoform glutaminase activity; O94925; GLS enzymatic activity, qHTS titration; actives 0.21% (n = 410,000); Potency, µM (doses to about 45.5 µM), for inactives: at the highest dose activity change, negative = inhibition, hits mostly inhibitors; note: % is set by controls: 0 for no effect and ±100 for the full control effect
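hKGA in 45 mM KH2PO4 (pH 8.2), 0.02% Tween-20 with compound, then 1mM L-Glutamine (stock as added) plus glutamate oxidase/HRP/Amplex red coupling mix. Fluorescence read initially and after 30 min at RT; signal change reflects glutamate formation.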
Starred values were filed as active, the others as inactive; ? = inconclusive; . = no result given; ! = not active in a repeat; [ ] = another dose, or the depositor's remark. Calls come from the whole dose curve; as a rule, active = well fitted curve in the direction sought with a large enough effect; inconclusive = small, poorly fitted or top-dose-only effect, or another doubt; inactive = no such curve, though single readings can be large; an effect the other way counts as inactive or inconclusive. Potency is the fitted concentration of half-maximal effect.

SMILES	BAZ2B block	HP1b binding inh	G9a block	JMJD2A Tudor	GLS inhibitor
CN(C)c1ccc(NS(=O)(=O)c2cc(Cl)ccc2Cl)cc1	35.5µM*	50.1µM*	8.91µM*	56.2µM*	58.1%
C=CCNC(=O)C1CC(=O)N(c2ccc(OCc3ccccc3Cl)cc2)C1 (centres undefined)	-6.8%	34.4%	35.2%[59 µM]	-15.1%	4.1%
CCN1CCN(c2ccc(S(=O)(=O)N3CCOCC3)cc2NC(=O)c2sccc2C)CC1	-5.2%	6.2%	12.6µM*	-20.5%	-0.7%
COc1ccc(-c2csc(Nc3cccc(C)n3)n2)cc1	-8.1%	-3.5%	-13.6%	-32.2%	-15.0%
Cc1ccc(-n2nc(C)c(NC(=O)COC(=O)c3ccccc3NCCO)c2C)cc1	12.5%	22.2%	50.1µM*	-4.1%	7.4%
O=C1CSC(c2cccnc2)N1CC1CC1 (centres undefined)	?	-30.6%	.	5.4%	-2.3%
O=C(O)Cc1cn(Cc2ccc(F)cc2)c2ccccc12	-13.7%	35.4%	-3.3%	-6.3%	10.5%
C/C(=N\Nc1nc2ccccc2[nH]1)c1cc2ccccc2o1	?	?	44.7µM*	44.7µM*	?
O=C(NNC(=O)C1CC1)c1cccc([N+](=O)[O-])c1	-12.4%	32.9%	18.0%	-10.3%	-4.3%
CCCCN(C)C(=O)c1cccc(OC2CCN(CC(C)(C)C)CC2)c1	-5.5%[0.457 µM]	27.8%	.	11.1%	-0.7%
COC(=O)[C@@H](NCc1ccc(B(O)O)cc1)C(C)C	.	14.6%	.	-19.9%	0.3%
Cc1cc(=O)c(C(=O)N[C@@H](C(=O)N[C@@H]2C(=O)N3C(C(=O)O)=C(CSc4nnnn4C)CS[C@H]23)c2ccc(O)cc2)c[nH]1	.	.	-0.8%[12.7 µM]	.	17.4%
Cc1cc(-c2nc3ncccc3o2)ccc1NC(=O)COc1ccccc1C	2.8%	0.7%	2.8%[59 µM]	-9.3%	-2.1%
COc1ccccc1CC(=O)NCc1ccc2c(c1)OCO2	-8.2%	25.7%	-12.2%[12.7 µM]	-18.0%	-8.3%
CN(C)c1ccc(CNC(=O)c2sc3ncccc3c2-n2cccc2)cc1	17.8µM*	?	22.4µM*	28.2µM*	6.6%
COc1ccc(-n2cccc2/C=C2\C(=N)N3N=C(c4ccco4)SC3=NC2=O)cc1	39.8µM*	-13.7%	?	14.1µM*	-4.0%
CCCNC(=O)Cc1c(C)n(C(=O)c2ccc(Cl)cc2)c2ccc(OC)cc12	0.5%	23.8%	.	-11.6%	1.5%
COc1ccc(Cl)cc1NC(=O)C(C)N1CCN(C/C=C/c2ccccc2)CC1 (centres undefined)	50.1µM*	12.6µM*	?	3.55µM*	9.9%
N#Cc1c(-c2ccccc2)cc(-c2ccccc2)nc1SCC(O)CS(=O)(=O)Cc1ccc(Cl)cc1 (centres undefined)	-13.7%	?	1.78µM*	?	0.5%
O=C(CN1C(=O)NC2(CCCC2)C1=O)NCCN1C(=O)S/C(=C\c2ccccc2F)C1=O	17.7%	18.6%	-22.4%	-8.3%	3.3%
COc1ccc(/C=N/N2CCN(C)CC2)cc1O	15.2%	-6.3%	31.6µM*	-13.7%	-10.2%
Cc1cccc(N=C2NC(=O)/C(=C/c3cccnc3)S2)c1C	-18.2%	5.7%	?	-26.2%	-1.7%
CC12CN3CC(C)(CN(C1)C3c1ccc3ccccc3c1O)C2=O (centres undefined)	-10.2%	32.4%	1.58µM*	?	-8.0%
O=C(Nc1ccc2nc(C3CC3)n(Cc3ccc(F)cc3)c(=O)c2c1)c1ccco1	-31.7%	10.6%	-30.3%	-20.5%	-0.2%
Nc1ccc(O)cc1C(=O)OCC(=O)c1ccc(C2CCCCC2)cc1	39.8µM*	?	44.7µM*	?	-9.4%
SMILES	BAZ2B block	HP1b binding inh	G9a block	JMJD2A Tudor	GLS inhibitor
CO/N=C/c1ccc(N2CCN(C(=O)c3ccc(F)cc3)CC2)c([N+](=O)[O-])c1	?	-35.4%	44.7µM*	?	-0.1%
Cc1cc(N2C(=O)C(O)=C(C(=O)c3ccco3)C2c2ccc([N+](=O)[O-])cc2)no1 (centres undefined)	?	3.0%	89.1µM*	-14.4%	19.5%
CCOC(=O)c1ccc(NC(=O)NNS(=O)(=O)c2cc(OC)ccc2OC)cc1	-23.7%	46.4%	70.8µM*	-6.2%	1.2%
COc1ccc(C(=O)O)cc1NS(=O)(=O)c1cccc2nsnc12	1.4%	48.6%	3.98µM*	6.6%	-1.0%
O=C(c1cccc(C(F)(F)F)c1)N1CCN(C2CCCCC2)CC1	5.2%	-3.7%	-3.0%[59 µM]	-10.9%	5.9%
Cc1cc(C)c(OCC(=O)N(Cc2ccc(N(C)C)cc2)CC2CCCO2)c(C)c1 (centres undefined)	28.2µM*	?	12.6µM*	39.8µM*	16.1%
CN(C)c1cc2c(cc1NC(=O)c1ccccc1Cl)n(C)c(=O)n2C	50.1µM*	16.5%	-23.5%	-12.6%	3.1%
c1ccc(C(c2ccccc2)N2CCN(Cc3nc(-c4cnccn4)no3)CC2)cc1	-22.0%	42.7%	?	-10.9%	2.3%
CCN(CC)C(=O)Cn1cc(S(=O)(=O)CC(=O)Nc2cc(C)on2)c2ccccc21	.	32.2%	.	-2.7%	-6.2%
Nc1c(C(=O)Nc2cccc(Cl)c2)sc2nc3c(cc12)CN(Cc1ccccc1)CC3	-38.0%	16.8%	?	-22.9%	-12.9%
Cc1ccc(C(=O)Nc2cc3c(cc2N2CCCCC2)n(C)c(=O)n3C)cc1	-17.6%	61.4%	-3.4%[59 µM]	-14.4%	-3.2%
CC1=C(C(=O)Nc2ccc(C)cc2C)C(c2ccc(Br)cc2)n2ncc(C(=O)Nc3cccc(C)c3)c2N1 (centres undefined)	7.4%[57.1 µM]	24.8%	-27.1%[59 µM]	-11.3%	7.8%
O=c1[nH]ncn1-c1ccccc1C(F)(F)F	11.4%	10.5%	10.1%[59 µM]	-12.5%	11.4%
Cc1ccc(NC(=O)COc2coc(CN3c4ccccc4CC3C)cc2=O)c(C)c1 (centres undefined)	?	-14.9%	50.1µM*	?	26.3%
COc1ccc(CCNC(=O)C(=O)Nc2ccc(C)cc2)cc1OC	2.9%	31.6%	2.6%[59 µM]	-16.3%	-15.3%
Cn1c(=S)[nH]c(=O)c2ncc(=O)[nH]c21	-20.8%	28.1%	?	28.2µM*	-14.2%
O=C1OCCN/C1=C\C(=O)c1ccccc1	-19.9%	13.8%	?	0.4%	18.0%
COc1ccc(N(C(=O)Cc2cccs2)C2C=CS(=O)(=O)C2)cc1 (centres undefined)	?	12.5%	6.5%	-25.1%	0.8%
CCN(CC)CCc1nc(-c2ccccc2)no1	-4.3%	13.5%	12.6µM*!	39.8µM*	2.1%
CC(=O)Nc1ccc(NC(=O)C(C)OC(=O)c2ccc3[nH]c(C)c(C)c3c2)cc1 (centres undefined)	-3.4%	-7.4%	50.1µM*	?	16.1%
COC(CNC(=O)C1CCN(S(=O)(=O)c2ccc3nc4c(c(C(=O)O)c3c2)CC(C)CC4)CC1)OC (centres undefined)	?	9.7%	31.6µM*	-26.2%	-10.0%
COc1ccc(-n2c(=O)c3c4c(sc3n(Cc3cc(=O)n5c(C)cccc5n3)c2=O)CCC4)c(OC)c1	-3.8%	30.6%	0.8%[59 µM]	-9.6%	-12.3%
CN(C)S(=O)(=O)c1cccc(NC(=O)CNCC2CCCCC2)c1	?	-27.6%	14.1µM*	22.4µM*	-8.4%
CCC1CCC(N2CCN(c3ccc(F)cc3)CC2)CC1 (centres undefined)	-37.9%	16.3%	44.7µM*	-13.1%	29.3%
COc1ccc(NC(=O)c2c(NC(=O)Cc3ccccc3)sc3c2CCCC3)cc1	3.1%	33.2%	17.0%[59 µM]	-10.5%	-11.5%
O=C(Nc1nnc(SCC(=O)N2CCCC2)s1)C1CC(=O)N(c2ccc(F)cc2)C1 (centres undefined)	-16.8%	39.2%	20µM*	-17.4%	1.7%
